Results on 20 compounds are retold here after PubChem BioAssay.

Experiment [1] can be described thus: antimalarial activity against Dd2 strain (AID 2302;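 active means growth inhibition above 50% at the single 2 µM test dose, taken to imply half-maximal potency below 2 µM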;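 further: 0% = DMSO untreated growth and 100% = chloroquine plus artemisinin killed control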). The conditions noted are these: P. falciparum Dd2 in RBCs, LDH growth readout, 72 h; at 2 µM; hits give high values.
Experiment [2] is described as follows: human hepatoma cell viability loss – ATP luminescence, cytotoxicity control for P. falciparum antimalarial project, primary screen (AID 2303;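 active means inhibition above 50%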;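 further: 0% = DMSO wells and 100% = digitonin-killed cells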). The following applies: HepG2 viability, 24-48 h, at 10 µM, hits give high values.
Experiment [3] has as its target L-lactate dehydrogenase (Plasmodium falciparum (isolate CDC / Honduras)) (UniProt Q27743). Briefly: PfLDH activity inhibition – cell lysate, 3D7 strain, counter-screen for P. falciparum growth inhibition project (AID 2304).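 Further: 0% = vehicle and 100% = reference inhibitor.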 The following applies: P. falciparum 3D7 crude extract, LDH APAD/NBT absorbance; at 2 µM; hits give high values. Background: The purpose of a counterscreen is to sort out artefacts and off-target activity.

Experiment [4] can be described thus: inhibition of 3D7 malaria parasite growth – strain 3D7 (AID 2306).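 Further: 0% = DMSO wells and 100% = chloroquine plus artemisinin control wells.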 The conditions noted are these: P. falciparum 3D7 erythrocytic growth, LDH absorbance, 72 h; at 2 µM; hits give high values.
The target of experiment [5] is Calcium-dependent protein kinase 1 (Plasmodium falciparum (isolate 3D7)) (UniProt P62344). Briefly: PfCDPK1 kinase inhibitors, biochemical, TCAMS library (AID 1159585; cut-off not given, nearly all actives have IC50 up to about 0.98 µM;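 further: inhibitors leave more ATP so luminescence rises with inhibition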). The following applies: recombinant PfCDPK1, Kinase-Glo ATP depletion luminescence.
Sequence of Calcium-dependent protein kinase 1 (Plasmodium falciparum (isolate 3D7)) (P62344 whole entry, looked up): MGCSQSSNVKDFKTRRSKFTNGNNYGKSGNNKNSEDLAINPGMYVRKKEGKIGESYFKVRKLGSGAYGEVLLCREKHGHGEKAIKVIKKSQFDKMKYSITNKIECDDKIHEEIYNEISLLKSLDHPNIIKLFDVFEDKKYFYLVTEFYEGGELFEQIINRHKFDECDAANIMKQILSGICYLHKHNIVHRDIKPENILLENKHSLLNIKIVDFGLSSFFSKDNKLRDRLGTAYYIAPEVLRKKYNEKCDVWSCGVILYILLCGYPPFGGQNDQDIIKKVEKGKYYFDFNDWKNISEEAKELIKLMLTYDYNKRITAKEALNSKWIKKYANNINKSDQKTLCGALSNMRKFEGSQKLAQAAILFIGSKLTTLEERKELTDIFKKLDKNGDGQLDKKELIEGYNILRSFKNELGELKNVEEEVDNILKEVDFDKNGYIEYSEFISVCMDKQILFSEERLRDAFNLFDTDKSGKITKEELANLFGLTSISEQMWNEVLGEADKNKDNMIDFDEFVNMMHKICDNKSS
Experiment [6] has as its target Plasmodium falciparum protein kinase 6 (PK6, PF3D7_1337100) (UniProt Q8IDW1). Briefly: PfPK6 kinase inhibitors, biochemical, TCAMS library (AID 1159586). The conditions noted are these: recombinant PfPK6, Kinase-Glo ATP depletion luminescence.
Experiment [7] concerns the target Protein kinase 7 (PK7), Plasmodium falciparum 3D7 (PF3D7_0213400) (UniProt Q7YTF7). Put plainly: inhibition of Plasmodium PK7 catalytic activity – biochemical, TCAMS antimalarial set, Kinase-Glo luminescence (AID 1159587). The following applies: recombinant PfPK7, Kinase-Glo ATP depletion luminescence. A general note: In Kinase-Glo more light means more ATP remaining.

The target of experiment [8] is Calcium-dependent protein kinase 4 (Plasmodium falciparum (isolate 3D7)) (UniProt Q8IBS5). Briefly: PfCDPK4 kinase inhibitors, biochemical, TCAMS library (AID 1159588; cut-off not given, nearly all actives have IC50 up to about 0.91 µM). The conditions noted are these: recombinant PfCDPK4, Kinase-Glo ATP depletion luminescence.
Sequence of Calcium-dependent protein kinase 4 (Plasmodium falciparum (isolate 3D7)) (Q8IBS5 whole entry, looked up): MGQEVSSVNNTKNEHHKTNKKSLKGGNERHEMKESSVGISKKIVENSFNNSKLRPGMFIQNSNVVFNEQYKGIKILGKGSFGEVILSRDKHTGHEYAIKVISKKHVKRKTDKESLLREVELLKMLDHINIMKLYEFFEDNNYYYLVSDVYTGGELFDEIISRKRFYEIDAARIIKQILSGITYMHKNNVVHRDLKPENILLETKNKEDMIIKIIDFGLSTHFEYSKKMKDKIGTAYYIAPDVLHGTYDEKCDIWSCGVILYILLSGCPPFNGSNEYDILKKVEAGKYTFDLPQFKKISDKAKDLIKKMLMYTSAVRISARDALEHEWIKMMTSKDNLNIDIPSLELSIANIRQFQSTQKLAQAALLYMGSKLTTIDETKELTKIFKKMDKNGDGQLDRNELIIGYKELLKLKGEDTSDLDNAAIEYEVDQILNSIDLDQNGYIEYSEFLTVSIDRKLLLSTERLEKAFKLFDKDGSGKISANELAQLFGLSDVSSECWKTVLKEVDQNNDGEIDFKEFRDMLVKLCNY

By inhibition is commonly meant the relative decrease from the control value, in per cent.

A number with no mark means an inactive call. For some of these results: Potency and affinity values are given separately. Calls of active or inactive are those of the source. Unless noted, how the calls were made is not given here.

Sequence of Protein kinase 7 (PK7), Plasmodium falciparum 3D7 (PF3D7_0213400) (Q7YTF7 1-343): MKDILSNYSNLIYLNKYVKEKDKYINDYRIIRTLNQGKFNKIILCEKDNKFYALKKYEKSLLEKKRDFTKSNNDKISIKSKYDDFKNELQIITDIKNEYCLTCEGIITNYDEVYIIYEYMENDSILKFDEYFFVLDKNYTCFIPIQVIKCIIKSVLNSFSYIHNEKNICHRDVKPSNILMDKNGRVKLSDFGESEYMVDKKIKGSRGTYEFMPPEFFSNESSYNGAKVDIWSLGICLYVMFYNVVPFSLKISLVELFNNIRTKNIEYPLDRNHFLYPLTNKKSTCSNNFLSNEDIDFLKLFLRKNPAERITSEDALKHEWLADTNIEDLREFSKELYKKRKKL
Sequence of L-lactate dehydrogenase (Plasmodium falciparum (isolate CDC / Honduras)) (Q27743 whole entry, looked up): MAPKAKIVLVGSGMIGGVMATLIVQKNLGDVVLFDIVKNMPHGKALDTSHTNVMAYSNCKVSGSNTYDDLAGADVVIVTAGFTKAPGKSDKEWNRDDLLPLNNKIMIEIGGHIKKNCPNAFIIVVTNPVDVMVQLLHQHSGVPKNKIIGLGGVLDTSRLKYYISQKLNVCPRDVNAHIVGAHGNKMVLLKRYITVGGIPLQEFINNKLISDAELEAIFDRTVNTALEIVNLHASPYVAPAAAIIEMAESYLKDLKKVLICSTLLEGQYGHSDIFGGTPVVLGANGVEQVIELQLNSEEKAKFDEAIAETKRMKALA
Sequence of Plasmodium falciparum protein kinase 6 (PK6, PF3D7_1337100) (Q8IDW1 1-305): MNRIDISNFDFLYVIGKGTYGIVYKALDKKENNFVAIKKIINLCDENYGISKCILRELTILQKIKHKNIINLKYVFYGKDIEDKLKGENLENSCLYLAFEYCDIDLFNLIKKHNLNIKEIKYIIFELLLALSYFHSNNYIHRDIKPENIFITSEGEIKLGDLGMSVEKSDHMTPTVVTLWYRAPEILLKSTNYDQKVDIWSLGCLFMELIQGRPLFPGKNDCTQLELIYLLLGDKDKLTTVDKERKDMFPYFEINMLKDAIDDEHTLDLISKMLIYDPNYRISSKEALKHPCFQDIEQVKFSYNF

Turning to `Cc1cc(N2CCNCC2)c2cc(NC(=O)Nc3ccc(Cl)c(Cl)c3)ccc2n1`, the growth inhibition in experiment [1] is 86% (active); in experiment [4], 100% (active). The inhibition was 23% in experiment [2] and -2% in experiment [3]. In addition, the result in experiment [5], in experiment [6], in experiment [7] and in experiment [8] was inactive.

In the case of `CCCCCCNCc1c(O)ccc2c(CNCCCCCC)c(O)ccc12`, the values for the growth inhibition in experiment [1] and in experiment [4] were 100% (active) and 102% (active), respectively. The inhibition in experiment [2] is 22%; in experiment [3], -1%. Further, the result in experiment [5], in experiment [6], in experiment [7] and in experiment [8] was inactive.

Take `CS(=O)(=O)c1ccc(CNCc2ccc(-c3cccc(-c4nc5ccccc5[nH]4)c3)cc2)cc1`: the growth inhibition in experiment [1] is 88% (active); in experiment [4] it was 100% (active). The inhibition in experiment [2] was 17%; in experiment [3], -7%. Besides, the result in experiment [5], in experiment [6], in experiment [7] and in experiment [8] was inactive.

Turning to `Cc1ccc(CN=C(N)NC(=O)c2nc(Cl)c(NCc3ccc(Cl)cc3)nc2N)c(C)c1`, the growth inhibition in experiment [1] was 100% (active); in experiment [4] it was 101% (active). Also, the inhibition in experiment [2] was 28%; in experiment [3], -5%. Moreover, the outcome in experiment [5], in experiment [6], in experiment [7] and in experiment [8] was inactive.

Take `Cc1cc(C)c2cc(CNCCCNc3nc4ccccc4[nH]3)[nH]c2c1`: the growth inhibition in experiment [1] is -2%; in experiment [4], 102% (active). The inhibition in experiment [2] was 32%; in experiment [3] it was 3%. For the same compound, the outcome in experiment [5], in experiment [6], in experiment [7] and in experiment [8] was inactive.

As to `Cc1cc(NC(=O)c2sc3ccccc3c2O)no1`, the growth inhibition in experiment [1] was 25%; in experiment [4], 96% (active). Moreover, the results for the inhibition in experiment [2] and in experiment [3] were 6% and 1%, respectively. The result in experiment [5], in experiment [6], in experiment [7] and in experiment [8] was inactive.

Regarding `Cn1c(NC(=O)CCCCCNC(=O)c2ccc(O)c(-c3ccc(Cl)c(Cl)c3)c2)nc2ccccc21`, the growth inhibition in experiment [1] is 55% (active); in experiment [4] it was 100% (active). For the same compound, the inhibition in experiment [2] was -6%; in experiment [3], 7%. The outcome in experiment [5], in experiment [6], in experiment [7] and in experiment [8] was inactive.

Turning to `NC(=O)COc1c(C2CCN(CCCCNC(=O)c3ccc(-c4ccc(Cl)cc4)c(O)c3)CC2)ccc2c1CCCC2`, the figures for the growth inhibition in experiment [1] and in experiment [4] were 72% (active) and 101% (active), respectively. Also, the inhibition was 97% (active) in experiment [2] and 4% in experiment [3]. The result in experiment [5], in experiment [6], in experiment [7] and in experiment [8] was inactive.

As for `CCC[C@@H]([C@@H](CC(C)C)C(=O)N[C@@H](CCCNc1nccc(C(F)(F)F)n1)C(=O)Nc1nccs1)N(O)C=O`, the growth inhibition in experiment [1] is 98% (active); in experiment [4], 99% (active). In addition, the results for the inhibition in experiment [2] and in experiment [3] were -4% and 8%, respectively. For the same compound, the outcome in experiment [5], in experiment [6], in experiment [7] and in experiment [8] was inactive.

Take `COc1ccc(CN2CCCN(Cc3cccc(NC(=O)c4ccc(Cl)c(Cl)c4)c3)CC2)cc1`: the growth inhibition in experiment [1] was 19%; in experiment [4], 86% (active). Besides, the figures for the inhibition in experiment [2] and in experiment [3] were 38% and 5%, respectively. Also, the result in experiment [5], in experiment [6], in experiment [7] and in experiment [8] was inactive.

`OCCCCCCNc1nc(NCc2ccccc2-c2ccc(C(F)(F)F)cc2)nc(N2CCNCC2)n1`: the results for the growth inhibition in experiment [1] and in experiment [4] were 16% and 89% (active), respectively. Further, the inhibition in experiment [2] was 13%; in experiment [3] it was 2%. Also, the outcome in experiment [5], in experiment [6], in experiment [7] and in experiment [8] was inactive.

As for `O=C(N[C@@H](CC1CCCCC1)C(=O)NC1CCCc2ccccc21)c1ccc(O)c(-c2cccc([N+](=O)[O-])c2)c1` (stereo not given in full), the growth inhibition in experiment [1] is 98% (active); in experiment [4], 99% (active). In addition, the inhibition in experiment [2] is -12%; in experiment [3], 1%. Also, the result in experiment [5], in experiment [6], in experiment [7] and in experiment [8] was inactive.

Turning to `CC(C)S(=O)(=O)N1CCN(Cc2ccc3c(c2)nc(NC(=O)c2ccsc2)n3C[C@H](O)c2ccccc2)CC1`, the results for the growth inhibition in experiment [1] and in experiment [4] were 72% (active) and 91% (active), respectively. Further, the inhibition was 56% (active) in experiment [2] and 0% in experiment [3]. Moreover, the outcome in experiment [5], in experiment [6], in experiment [7] and in experiment [8] was inactive.

`Cc1[nH]nc2ccc(-c3cc(OC[C@@H](N)Cc4ccccc4)cnc3-c3ccc(OCc4cccc(F)c4)cc3)cc12`: the growth inhibition in experiment [1] was 59% (active); in experiment [4] it was 98% (active). Moreover, the inhibition was 97% (active) in experiment [2] and -5% in experiment [3]. Moreover, the result in experiment [5], in experiment [6], in experiment [7] and in experiment [8] was inactive.

Consider `COc1ccccc1-c1cccc(CNC2CCN(CC3Cn4c(=O)ccc5ccc(F)c3c54)CC2)c1` (stereo not given), for which the growth inhibition in experiment [1] is -1%; in experiment [4], 91% (active). Also, the inhibition in experiment [2] was 30%; in experiment [3], 3%. Besides, the outcome in experiment [5], in experiment [6], in experiment [7] and in experiment [8] was inactive.

With `N=C(N)c1ccc(-c2cc(-c3cccc(C(=N)N)c3)on2)cc1`, the growth inhibition in experiment [1] was 45%; in experiment [4], 96% (active). In addition, the results for the inhibition in experiment [2] and in experiment [3] were 7% and 2%, respectively. Also, the outcome in experiment [5], in experiment [6], in experiment [7] and in experiment [8] was inactive.

For the compound `Cc1ccc(C2CCN(CCCCNC(=O)c3ccc(NC(=O)c4ccc(Cl)cc4)cc3)CC2)c(OCC2CC2)c1`, the values for the growth inhibition in experiment [1] and in experiment [4] were 95% (active) and 101% (active), respectively. Besides, the inhibition in experiment [2] was 63% (active); in experiment [3], 0%. Further, the outcome in experiment [5], in experiment [6], in experiment [7] and in experiment [8] was inactive.

In the case of `CCCCCc1ccc(N2C(N)=NC(N)=NC2(C)C)cc1`, the growth inhibition in experiment [1] was 1%; in experiment [4] it was 95% (active). In addition, the inhibition in experiment [2] was 59% (active); in experiment [3], -6%. The result in experiment [5], in experiment [6], in experiment [7] and in experiment [8] was inactive.

For `CCCCCC(C)(C)NC[C@@H](O)[C@H](Cc1ccccc1)NC(=O)c1cc(NCC)cc(N2CCCC2=O)c1`, the growth inhibition in experiment [1] is 97% (active); in experiment [4] it was 99% (active). For the same compound, the results for the inhibition in experiment [2] and in experiment [3] were 9% and -5%, respectively. The outcome in experiment [5], in experiment [6], in experiment [7] and in experiment [8] was inactive.

With `Cc1ccc2c(=O)c3cc(C)ccc3[nH]c2c1`, the growth inhibition is 94% (active) in experiment [1] and 96% (active) in experiment [4]. The inhibition in experiment [2] was 10%; in experiment [3], 5%. The outcome in experiment [5], in experiment [6], in experiment [7] and in experiment [8] was inactive.
